# Source: PubChem BioAssay (EPA / NIEHS)
# Records with an inconclusive call do not appear. Calls of active or inactive are those of the source. Rule for the calls: active = hit-call score of the fitted dose curve at least 0.9, where 1 is the maximum; inconclusive = response in the unintended direction; inactive = score below 0.9.
# Assays:
# [1] = molecular target: rat Adenylate Cyclase, Forskolin Stimulated, Adcy5 (gene 64532) (UniProt Q04400); test: NVS_ENZ_rACFSKBinding: NovaScreen (NVS) Enzymatic Assay for rat Adenylate Cyclase, Forskolin Stimulated (AID 2283232)
# Experimental: NVS_ENZ_rACFSKBinding is a biochemical, single-readout assay that uses extracted gene-proteins from Rat forebrain membranes in a tissue-based cell-free assay. Measurements were taken 1 hour after chemical dosing in a 48-well plate.NVS_ENZ_rACFSKBinding is one of one assay component(s) measured or calculated from the NVS_ENZ_rACFSKBinding assay. It is designed to make measurements of enzyme activity, a form of enzyme reporter, as detected with scintillation counting signals by Filter-based radiodetection technology.Data from the assay component NVS_ENZ_rACFSKBinding was analyzed into 1 assay endpoint. This assay endpoint, NVS_ENZ_rACFSKBinding, was analyzed in the positive analysis fitting direction relative to DMSO as the negative control and baseline of activity. Using a type of enzyme reporter, loss-of-signal activity can be used to understand changes in the enzymatic activity as they relate to the gene Adcy5. Furthermore, this assay endpoint can be referred to as a primary readout, because this assay has produced multiple assay endpoints where this one serves a enzymatic activity function. To generalize the intended target to other relatable targets, this assay endpoint is annotated to the lyase intended target family, where the subfamily is adenylyl cyclase. […]
# [2] = molecular target: rat Acetylcholinesterase (AChE), Ache (gene 83817) (UniProt P37136); test: NVS_ENZ_rAChE: NovaScreen (NVS) Enzymatic Assay for rat Acetylcholinesterase (AChE) (AID 2283233)
# Procedure, shortened: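 Compounds first screened at 25 uM in duplicate, then those passing threshold tested in concentration series up to 50 uM, against AChE from rat brain membranes. Enzyme activity read by absorbance at 0.33 h; inhibition scored versus DMSO.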
# [3] = molecular target: rat Catechol-O-Methyl Transferase (COMT), Comt (gene 24267) (UniProt P22734); test: NVS_ENZ_rCOMT: NovaScreen (NVS) Enzymatic Assay for rat Catechol-O-Methyl Transferase (COMT) (AID 2283235)
# Procedure, shortened: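 Rat dorsal striatum extract served as COMT source; product quantified by HPLC/spectrophotometry, read at 0 h after dosing. Primary single-concentration screen at 25 uM, followed by concentration series to a 50 uM maximum.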
# Sequence of rat Acetylcholinesterase (AChE), Ache (gene 83817) (P37136 whole entry, looked up): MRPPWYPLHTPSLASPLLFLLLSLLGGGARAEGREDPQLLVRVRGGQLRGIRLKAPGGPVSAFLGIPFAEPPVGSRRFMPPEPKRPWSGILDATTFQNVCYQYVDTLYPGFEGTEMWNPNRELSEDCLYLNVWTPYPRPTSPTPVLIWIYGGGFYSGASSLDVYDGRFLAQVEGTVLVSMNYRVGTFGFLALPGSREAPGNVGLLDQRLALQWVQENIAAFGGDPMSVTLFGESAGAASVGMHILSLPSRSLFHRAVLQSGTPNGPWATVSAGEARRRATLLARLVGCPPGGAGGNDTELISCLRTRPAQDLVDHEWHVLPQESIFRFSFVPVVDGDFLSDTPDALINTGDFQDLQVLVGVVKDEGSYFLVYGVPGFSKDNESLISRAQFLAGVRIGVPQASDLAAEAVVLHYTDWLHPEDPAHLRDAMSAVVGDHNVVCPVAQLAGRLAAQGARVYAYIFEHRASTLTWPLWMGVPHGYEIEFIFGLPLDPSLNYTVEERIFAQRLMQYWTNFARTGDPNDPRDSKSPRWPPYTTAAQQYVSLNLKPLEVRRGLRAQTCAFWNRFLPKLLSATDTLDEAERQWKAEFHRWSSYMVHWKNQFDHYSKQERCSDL
# Sequence of rat Adenylate Cyclase, Forskolin Stimulated, Adcy5 (gene 64532) (Q04400 whole entry, looked up): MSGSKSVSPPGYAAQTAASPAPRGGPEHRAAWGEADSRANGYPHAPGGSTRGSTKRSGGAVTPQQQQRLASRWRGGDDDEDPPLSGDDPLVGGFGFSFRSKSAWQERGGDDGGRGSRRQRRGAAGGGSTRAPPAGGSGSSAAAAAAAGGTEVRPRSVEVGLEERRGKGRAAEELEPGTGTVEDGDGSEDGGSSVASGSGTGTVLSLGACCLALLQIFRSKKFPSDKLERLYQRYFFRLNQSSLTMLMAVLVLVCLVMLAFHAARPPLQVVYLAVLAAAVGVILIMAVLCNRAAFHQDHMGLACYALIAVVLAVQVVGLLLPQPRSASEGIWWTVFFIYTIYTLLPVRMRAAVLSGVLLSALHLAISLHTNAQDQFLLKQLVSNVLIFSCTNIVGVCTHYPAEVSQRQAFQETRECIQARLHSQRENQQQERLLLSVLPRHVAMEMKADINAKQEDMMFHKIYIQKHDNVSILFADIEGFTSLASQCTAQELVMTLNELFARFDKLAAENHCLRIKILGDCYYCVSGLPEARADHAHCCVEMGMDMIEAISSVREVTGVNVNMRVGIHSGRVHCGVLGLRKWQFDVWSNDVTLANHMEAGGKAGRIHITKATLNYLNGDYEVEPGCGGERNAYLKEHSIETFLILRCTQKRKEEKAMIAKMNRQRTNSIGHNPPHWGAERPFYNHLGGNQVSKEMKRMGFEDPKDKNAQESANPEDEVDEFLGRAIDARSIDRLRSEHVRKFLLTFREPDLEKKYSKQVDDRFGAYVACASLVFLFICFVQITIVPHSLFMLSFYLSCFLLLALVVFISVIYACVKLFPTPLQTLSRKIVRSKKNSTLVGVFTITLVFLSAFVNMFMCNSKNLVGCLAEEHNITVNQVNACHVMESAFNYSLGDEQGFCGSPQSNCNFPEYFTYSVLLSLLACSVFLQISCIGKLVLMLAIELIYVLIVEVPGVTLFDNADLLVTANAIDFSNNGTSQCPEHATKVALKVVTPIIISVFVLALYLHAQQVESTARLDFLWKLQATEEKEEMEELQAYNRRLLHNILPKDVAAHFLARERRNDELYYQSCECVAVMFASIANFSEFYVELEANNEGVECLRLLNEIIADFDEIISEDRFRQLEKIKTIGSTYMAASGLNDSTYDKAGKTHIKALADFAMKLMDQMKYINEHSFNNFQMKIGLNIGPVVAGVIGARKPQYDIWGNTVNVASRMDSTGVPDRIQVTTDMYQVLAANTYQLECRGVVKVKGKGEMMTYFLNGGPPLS
# Sequence of rat Catechol-O-Methyl Transferase (COMT), Comt (gene 24267) (P22734 whole entry, looked up): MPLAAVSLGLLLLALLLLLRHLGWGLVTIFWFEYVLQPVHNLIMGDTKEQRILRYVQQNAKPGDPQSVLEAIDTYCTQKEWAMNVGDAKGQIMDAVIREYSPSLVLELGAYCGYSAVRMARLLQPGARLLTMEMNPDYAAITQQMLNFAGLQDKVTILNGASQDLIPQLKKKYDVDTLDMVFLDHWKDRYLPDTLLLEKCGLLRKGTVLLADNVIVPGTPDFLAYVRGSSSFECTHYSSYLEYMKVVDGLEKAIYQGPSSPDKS
smiles,measurement,setting,value
CC(=O)[O][Hg][c]1ccccc1,AC50,[1],26.8 µM (active)
C=C(C)C(=O)[O][Sn]([CH2]CCC)([CH2]CCC)[CH2]CCC,outcome,[1],inactive
COc1cc2c(cc1OC)[C@@]13CCN4CC5=CCO[C@H]6CC(=O)N2[C@H]1[C@H]6[C@H]5C[C@H]43,AC50,[2],18.1 µM (active)
CCN1CCC2(CC1)COc1cc3c(cc12)N(C(=O)c1ccc(-c2ccc(-c4nnc(C)o4)cc2C)cc1)CC3,AC50,[2],3.06 µM (active)
Oc1cccc2cccnc12,AC50,[3],1.53 µM (active)
